Results published in PubChem BioAssay (Tox21).
Results filed as inconclusive are left out. Activity calls are given as the source filed them. Unless noted, calls follow the shape of the dose curve; as a rule, active = well fitted curve in the direction sought with a large enough effect in the repeat runs; inconclusive = weak or mixed curves; inactive = no such curve, though single readings can be large; an effect the other way counts as inactive or inconclusive.

Key:
[1] = qHTS assay to identify small molecule agonists of the hypoxia (HIF-1) signaling pathway (AID 1224846; active = well fitted activation curve with a large enough effect in the signal ratio in the repeat runs, not every such curve was filed as active; the % refers to the signal ratio)
Method in brief: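 Reporter induction in HRE-bla ME-180 cells is taken as agonism: cells sit 5 hrs after plating, receive compounds or DMSO only, incubate 17 hrs at 37C under 5% CO2, and are loaded with CCF4-AM for beta-lactamase FRET measurement.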

[2] = qHTS assay to identify small molecule agonists of H2AX - cell viability counter screen (AID 1224847; calls by dose curve;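 also: wild-type CHO-K1 cells; top concentration of the series differs between compounds; nearly all actives have a fitted effect of over 30% in size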)
Method in brief: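 CHO-K1 cells plated overnight at 37C, then exposed 3 h at 37C to compounds at 15 concentrations (0.76% DMSO final). Viability by CellTiter-Glo luminescence after 30 min at room temperature.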

[3] = qHTS assay to identify small molecule antagonists of the estrogen related receptor (ERR) signaling pathway from Tox21 library (AID 1224848); also: nearly all actives have a fitted effect of over 50% in size
Method in brief: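 First, 2,000 ERR cells per well were plated and held 6 h at 37 C/5% CO2. Next, compounds in DMSO were pinned in and left 18 h at 37 C. Finally, ONE-Glo was added and luminescence read after 30 min at room temperature.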

[4] = qHTS assay to identify small molecule agonists of the estrogen related receptor (ERR) signaling pathway from Tox21 library (AID 1224849; calls by dose curve; also: nearly all actives have a fitted effect of over 15% in size); settings: ERR reporter cell line, ONE-Glo luciferase, 18 h; at 92.4 µM (top of the series) unless noted
Method in brief: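 Tox21 compounds tested for ERR agonism in an NTP reporter cell line: 18 h treatment at 37 C, then ONE-Glo luminescence.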

[5] = qHTS RealTime-Glo MT Cell Viability Assay in HepG2 cells - 24 hour (AID 1224867); also: nearly all actives have a fitted effect of over 50% in size
Method in brief: (§1)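 Viability was tracked continuously by NanoLuc luminescence from prosubstrate reduced by living HepG2 cells, at successive time points over 40 h of compound exposure. Cells with reagent were preincubated 5 h at 37 °C before compound addition.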

[6] = qHTS RealTime-Glo MT Cell Viability Assay in HEK293 cells - 32 hour (AID 1224868); also: top concentration of the series differs between compounds; nearly all actives have a fitted effect of over 50% in size
Method in brief: (§2)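 Viability tracked continuously by luminescence as live cells reduce a prosubstrate for NanoLuc; HEK293 cells preincubated 5 h, compound-treated at 37 C, and read at 0, 8, 16, 24, 32 and 40 h.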

[7] = A CellTox Green Cytotoxicity Assay to monitor cytotoxicity in HEK293 cells - 0 hour (AID 1224869); also: nearly all actives have a fitted effect of over 50% in size
Method in brief: (§3)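 Tox21 screen in HEK293: membrane-impermeant cyanine dye fluoresces on binding dead-cell DNA; compound pinned 5 h post-seeding, plates held at 37 C, signal read repeatedly through 40 h.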

[8] = qHTS RealTime-Glo MT Cell Viability Assay in HepG2 cells - 40 hour (AID 1224870); also: nearly all actives have a fitted effect of over 50% in size
Method in brief: (§4)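 HepG2 cells mixed with RealTime-Glo MT reagents (NanoLuc plus cell-permeant prosubstrate) were seeded at 600 cells/well, incubated 5 h at 37 C/5% CO2, then pinned with compounds in DMSO; nonlytic luminescence tracked viability during 40 h treatment.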

[9] = A CellTox Green Cytotoxicity Assay to monitor cytotoxicity in HEK293 cells - 40 hour (AID 1224871); also: nearly all actives have a fitted effect of over 45% in size
Method in brief: as §3

[10] = qHTS RealTime-Glo MT Cell Viability Assay in HEK293 cells - 16 hour (AID 1224872)
Method in brief: as §2

[11] = qHTS RealTime-Glo MT Cell Viability Assay in HepG2 cells - 8 hour (AID 1224873); also: nearly all actives have a fitted effect of over 55% in size
Method in brief: as §4

[12] = qHTS RealTime-Glo MT Cell Viability Assay in HEK293 cells - 40 hour (AID 1224874); settings: RealTime-Glo luminescence; max response: active compounds read low; also: nearly all actives have a fitted effect of over 50% in size
Method in brief: (§5)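 HEK293 + NanoLuc + prosubstrate, 600 cells/well; 5 h, 37 C/5% CO2; compound 23 nL in DMSO by pintool; 37 C; luminescence read at 0, 8, 16, 24, 32 and 40 h time points.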

[13] = A CellTox Green Cytotoxicity Assay to monitor cytotoxicity in HEK293 cells - 24 hour (AID 1224875); also: nearly all actives have a fitted effect of over 45% in size
Method in brief: as §3

[14] = qHTS RealTime-Glo MT Cell Viability Assay in HepG2 cells - 32 hour (AID 1224877); also: nearly all actives have a fitted effect of over 55% in size
Method in brief: as §1

[15] = A CellTox Green Cytotoxicity Assay to monitor cytotoxicity in HepG2 cells - 24 hour (AID 1224878); also: nearly all actives have a fitted effect of over 45% in size
Method in brief: (§6)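 Measurements at 0, 8, 16, 24, 32 and 40 h of treatment captured CellTox Green fluorescence in HepG2 cells that had been co-plated with reagent and preincubated 5 h at 37 C/5% CO2.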

[16] = A CellTox Green Cytotoxicity Assay to monitor cytotoxicity in HepG2 cells - 40 hour (AID 1224879); also: nearly all actives have a fitted effect of over 40% in size
Method in brief: as §6

[17] = qHTS RealTime-Glo MT Cell Viability Assay in HEK293 cells - 0 hour (AID 1224880); also: top concentration of the series differs between compounds; nearly all actives have a fitted effect of over 45% in size
Method in brief: as §5

[18] = A CellTox Green Cytotoxicity Assay to monitor cytotoxicity in HEK293 cells - 32 hour (AID 1224881); also: nearly all actives have a fitted effect of over 40% in size
Method in brief: as §3

[19] = A CellTox Green Cytotoxicity Assay to monitor cytotoxicity in HepG2 cells - 0 hour (AID 1224882); also: nearly all actives have a fitted effect of over 35% in size
Method in brief: as §6

[20] = A CellTox Green Cytotoxicity Assay to monitor cytotoxicity in HepG2 cells - 16 hour (AID 1224876); also: nearly all actives have a fitted effect of over 45% in size
Method in brief: as §6
% is scaled to controls: 0 for no effect and ±100 for the full control effect.

CCOC(OCC)C(=O)c1ccccc1
inactive: outcome [1] | Potency [2] | Potency [3] | activity change, positive = activation [4] 1.64% | Potency [5] | Potency [6] | Potency [7] | Potency [8] | Potency [9] | Potency [10] | Potency [11] | max response [12] 0.351% | Potency [13] | Potency [14] | Potency [15] | Potency [16] | Potency [17] | Potency [18] | Potency [19]

CCc1c(C(=O)O)c(=O)cnn1-c1ccc(Cl)cc1
inactive: outcome [1] | Potency [2] | Potency [3] | activity change, positive = activation [4] 3.84% | Potency [5] | Potency [6] | Potency [7] | Potency [8] | Potency [9] | Potency [10] | Potency [11] | max response [12] 18.5% | Potency [13] | Potency [20] | Potency [14] | Potency [15] | Potency [16] | Potency [17] | Potency [18] | Potency [19]

C=CC(=C)CC/C=C(\C)CCC=C(C)C
inactive: activation [1] -0.763% [at 15.8 µM] | activity change, negative = cytotoxicity [2] 2.41% [at 31.6 µM] | activity, negative = inhibition [3] -7.19% [at 19 µM] | activity change, positive = activation [4] -3.55% [at 19 µM] | activity change, negative = cytotoxicity [5] 0.599% [at 15.8 µM] | activity change, negative = cytotoxic [6] -12.8% [at 15.8 µM] | cytotoxicity [7] 0.448% [at 15.8 µM] | activity change, negative = cytotoxic [8] -6.2% [at 15.8 µM] | cytotoxicity increase [9] 4.27% [at 15.8 µM] | activity change, negative = cytotoxicity [10] -2.14% [at 15.8 µM] | viability change, negative = cytotoxic [11] 1.83% [at 15.8 µM] | max response [12] -13.5% | activity change [13] 0.574% [at 15.8 µM, active compounds read high] | activity change, negative = cytotoxic [14] -2.56% [at 15.8 µM] | cytotoxicity [15] -0.282% [at 15.8 µM] | cytotoxicity increase [16] -0.316% [at 15.8 µM] | activity change, negative = cytotoxicity [17] -0.65% [at 15.8 µM] | cytotoxicity increase [18] 1.9% [at 15.8 µM] | cytotoxicity [19] -7.07% [at 15.8 µM]

O=S(=O)(O)CCCN1CCOCC1
inactive: outcome [1] | Potency [2] | Potency [3] | activity change, positive = activation [4] -0.481% | Potency [5] | Potency [6] | Potency [7] | Potency [9] | Potency [10] | Potency [11] | max response [12] 12.7% | Potency [13] | Potency [14] | Potency [15] | Potency [16] | Potency [17] | Potency [18]

Cc1cnccn1
inactive: outcome [1] | Potency [2] | Potency [3] | activity change, positive = activation [4] -1.47% | Potency [5] | Potency [6] | Potency [7] | Potency [8] | Potency [9] | Potency [10] | Potency [11] | max response [12] 8.17% | Potency [13] | Potency [20] | Potency [15] | Potency [16] | Potency [17] | Potency [18] | Potency [19]

O=S(=O)(O)c1cc(S(=O)(=O)O)c2ccc3c(S(=O)(=O)O)cc(S(=O)(=O)O)c4ccc1c2c43
inactive: activation [1] -0.0206% [at 15.8 µM] | activity change, negative = cytotoxicity [2] 4.65% [at 31.6 µM] | activity, negative = inhibition [3] 17.9% [at 19 µM] | activity change, positive = activation [4] 9.26% [at 19 µM] | activity change, negative = cytotoxicity [5] 3.52% [at 15.8 µM] | activity change, negative = cytotoxic [6] 2.34% [at 15.8 µM] | cytotoxicity [7] -7.26% [at 15.8 µM] | activity change, negative = cytotoxic [8] 8.14% [at 15.8 µM] | cytotoxicity increase [9] -6.93% [at 15.8 µM] | activity change, negative = cytotoxicity [10] 1.53% [at 15.8 µM] | viability change, negative = cytotoxic [11] 0.921% [at 15.8 µM] | max response [12] 2.05% | activity change [13] -0.396% [at 15.8 µM, active compounds read high] | cytotoxicity increase [20] -4.69% [at 15.8 µM] | activity change, negative = cytotoxic [14] 5.28% [at 15.8 µM] | cytotoxicity [15] -8.46% [at 15.8 µM] | cytotoxicity increase [16] -11.4% [at 15.8 µM] | activity change, negative = cytotoxicity [17] 3.1% [at 15.8 µM] | cytotoxicity increase [18] -1.7% [at 15.8 µM] | cytotoxicity [19] -2.2% [at 15.8 µM]

CO[Si](CCC1CCC2OC2C1)(OC)OC (stereo unspecified)
inactive: outcome [1] | Potency [2] | Potency [3] | activity change, positive = activation [4] 0.732% | Potency [5] | Potency [6] | Potency [7] | Potency [8] | Potency [9] | Potency [10] | Potency [11] | max response [12] 8.81% | Potency [13] | Potency [20] | Potency [14] | Potency [15] | Potency [16] | Potency [17] | Potency [18]

COc1nccnc1CC(C)C
inactive: outcome [1] | Potency [2] | Potency [3] | activity change, positive = activation [4] 0.914% | Potency [5] | Potency [6] | Potency [7] | Potency [8] | Potency [9] | Potency [10] | Potency [11] | max response [12] 10.2% | Potency [13] | Potency [20] | Potency [14] | Potency [15] | Potency [16] | Potency [17] | Potency [18] | Potency [19]

CC(COC(=O)c1ccccc1)OC(=O)c1ccccc1 (stereo unspecified)
inactive: outcome [1] | Potency [2] | Potency [3] | activity change, positive = activation [4] 6.72% | Potency [5] | Potency [6] | Potency [7] | Potency [8] | Potency [9] | Potency [10] | Potency [11] | Potency [13] | Potency [14] | Potency [15] | Potency [16] | Potency [17] | Potency [18] | Potency [19]
